According to PubChem BioAssay (EPA / NIEHS):
Activity calls are given as the source filed them. How the source made its calls: active means hit-call score of the fitted dose curve at least 0.9, where 1 is the maximum; inactive means score below 0.9.

target: Transcription factor E2F1 (Homo sapiens) (UniProt Q01094); assay: ATG_E2F_CIS: Attagene CIS-FACTORIAL HepG2 Assay for human E2F Transcription Factor 1 (AID 2282935); details: HepG2 Attagene cis-reporter, E2F reporter RNA transcripts; actives raise or lower the signal
Sequence (Q01094 whole entry, looked up): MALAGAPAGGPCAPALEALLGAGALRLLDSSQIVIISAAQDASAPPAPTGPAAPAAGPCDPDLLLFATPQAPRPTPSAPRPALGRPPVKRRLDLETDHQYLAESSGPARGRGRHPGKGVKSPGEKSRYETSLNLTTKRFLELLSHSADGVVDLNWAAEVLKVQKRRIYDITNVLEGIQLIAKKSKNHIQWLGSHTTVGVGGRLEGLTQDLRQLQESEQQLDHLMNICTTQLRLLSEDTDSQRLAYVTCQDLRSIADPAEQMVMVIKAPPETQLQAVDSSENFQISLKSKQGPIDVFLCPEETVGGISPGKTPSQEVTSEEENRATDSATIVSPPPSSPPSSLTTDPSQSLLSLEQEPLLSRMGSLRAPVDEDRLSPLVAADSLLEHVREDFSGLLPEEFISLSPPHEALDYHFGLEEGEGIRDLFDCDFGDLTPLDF
In short: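 Endogenous E2F1 activity read through cis-promoter reporter units transfected into HepG2. After 24 h compound treatment, reporter mRNA measured by RT-PCR, HpaI digestion and capillary electrophoresis. Bidirectional fit versus DMSO.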

SMILES | outcome
CCCCCCCCC=O | inactive
CCCCOCCOCCSC#N | inactive
CCCCCCCCCCCCSC | inactive
CN1[C@@H]2CC(OC(=O)[C@H](CO)c3ccccc3)C[C@H]1[C@@H]1O[C@@H]12 (stereo partly specified) | inactive
O=C(O)C[C@H](O)C[C@H](O)/C=C/c1c(C2CC2)nc2ccccc2c1-c1ccc(F)cc1 | inactive
CCn1c2ccccc2c2cc(N)ccc21 | inactive
COc1cccc(OC)c1 | inactive
CCC(=O)OCc1ccccc1 | inactive
O=[N+]([O-])c1ccc(C=Cc2ccc([N+](=O)[O-])cc2S(=O)(=O)O)c(S(=O)(=O)O)c1 | inactive
CC(C)C1CCC(O)CC1 (stereo unspecified) | inactive
CC(=O)O[C@H](CC(=O)[O-])C[N+](C)(C)C | inactive
C=C(C)C(=O)OCCOC(=O)CC(C)=O | inactive
O=C=NC1CCC(CC2CCC(N=C=O)CC2)CC1 (stereo unspecified) | inactive
O=c1cc(-c2ccccc2)oc2cc(O)cc(O)c12 | inactive
O=c1[nH]nnc2ccccc12 | inactive
OCCOc1cccc(OCCO)c1 | inactive

tested on: not listed separately; assay: ATG_E_Box_CIS: Attagene CIS-FACTORIAL HepG2 Assay for human Enhancer Box (E-box) (AID 2282936); details: HepG2 E-box cis-reporter transcription, actives raise or lower the signal
In short: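 HepG2 cells transiently transfected with multiplexed cis-element reporter units, dosed 24 h; reporter mRNA quantified by RT-PCR, 6-FAM labelling, HpaI digestion and capillary electrophoresis. E-box (USF1) signal fitted bidirectionally vs DMSO.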

SMILES | outcome | AC50
CO[Si](C)(OC)c1ccccc1 | inactive | –
CN(C)CCOCCN(C)C | inactive | –
CCC/C=C/C=O | inactive | –
CC(=O)O[C@]1(C(C)=O)CC[C@H]2[C@@H]3C[C@H](C)C4=CC(=O)CC[C@]4(C)[C@H]3CC[C@@]21C | inactive | –
CCc1ccc(C=O)cc1 | inactive | –
O=C(O)c1cn(-c2ccc(F)cc2)c2cc(N3CCNCC3)c(F)cc2c1=O | inactive | –
Cc1ccc(C=O)cc1 | inactive | –
Cc1cccc(C)c1[N+](=O)[O-] | inactive | –
COc1nc(C)nc(N)n1 | inactive | –
CCCCCCCCCCCCOCCO | – | 50.6 µM (active)
NC(N)=NC(=O)c1nc(Cl)c(N)nc1N | inactive | –
O=c1[nH]c(=O)n([C@H]2CCCO2)cc1F | inactive | –
CO[Si](CCCn1c(=O)n(CCC[Si](OC)(OC)OC)c(=O)n(CCC[Si](OC)(OC)OC)c1=O)(OC)OC | inactive | –
Nc1cc(N)cc(C(=O)O)c1 | inactive | –
CCCC(=O)OCCC(C)CCC=C(C)C (stereo unspecified) | inactive | –
O=C(O)c1cccc(C(F)(F)F)c1 | inactive | –
CC[Si](OC(C)=O)(OC(C)=O)OC(C)=O | inactive | –
O=S(=O)(O)NC1CCCCC1 | inactive | –
CCCCCCCCC=O | inactive | –
CCCCOCCOCCSC#N | inactive | –
CCCCCCCCCCCCSC | inactive | –
CCn1c2ccccc2c2cc(N)ccc21 | inactive | –
COc1cccc(OC)c1 | inactive | –
CCC(=O)OCc1ccccc1 | inactive | –
O=[N+]([O-])c1ccc(C=Cc2ccc([N+](=O)[O-])cc2S(=O)(=O)O)c(S(=O)(=O)O)c1 | inactive | –
CC(=O)O[C@H](CC(=O)[O-])C[N+](C)(C)C | inactive | –
C=C(C)C(=O)OCCOC(=O)CC(C)=O | inactive | –
O=c1cc(-c2ccccc2)oc2cc(O)cc(O)c12 | – | 25.9 µM (active)
O=c1[nH]nnc2ccccc12 | inactive | –
OCCOc1cccc(OCCO)c1 | inactive | –
